From PubChem BioAssay (NCATS)
Results filed as inconclusive are left out. Activity calls are given as the source filed them. The call rests on the fitted dose curve; in most records, active means well fitted curve in the direction sought with a large enough effect; inconclusive means small, poorly fitted or top-dose-only effect, or another doubt; inactive means no such curve, though single readings can be large; an effect the other way counts as inactive or inconclusive.

Legend:
[1] = qHTS of pediatric cancer cell lines to identify multiple opportunities for drug repurposing: Confirmatory screen for MG 63 (6-TG R) cells (AID 1347119); further: nearly all actives have a fitted effect of over 55% in size
How it was run: (§1)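 Viability after 48 h compound treatment at 37C, 500-1,000 cells/well, read as ATP luminescence with CellTiter-Glo. Primary screens used 11-point (MIPE, 0.78 nM-46 µM) or 8-point (NPC, 0.59 nM-46 µM) final concentrations; follow-up screens used 11-point dilutions.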

[2] = qHTS of pediatric cancer cell lines to identify multiple opportunities for drug repurposing: Confirmatory screen for control Hh wild type fibroblast cells (AID 1347121); further: nearly all actives have a fitted effect of over 70% in size
How it was run: as §1

[3] = qHTS of pediatric cancer cell lines to identify multiple opportunities for drug repurposing: Confirmatory screen for Rh41 cells (AID 1347123);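 further: 48 h compound exposure; nearly all actives have a fitted effect of over 60% in size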
How it was run: as §1

[4] = qHTS of pediatric cancer cell lines to identify multiple opportunities for drug repurposing: Confirmatory screen for SK-N-SH cells (AID 1347129);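 further: cells exposed to compound for 48 h before viability read; nearly all actives have a fitted effect of over 60% in size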
How it was run: as §1

[5] = qHTS of pediatric cancer cell lines to identify multiple opportunities for drug repurposing: Confirmatory screen for OHS-50 cells (AID 1347128);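 further: compound exposure lasted 48 h at 37 degrees C; nearly all actives have a fitted effect of over 55% in size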
How it was run: as §1

[6] = qHTS of pediatric cancer cell lines to identify multiple opportunities for drug repurposing: Confirmatory screen for RD cells (AID 1347124);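 further: cells exposed to compound for 48 h before viability readout; nearly all actives have a fitted effect of over 65% in size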
How it was run: as §1

[7] = qHTS of pediatric cancer cell lines to identify multiple opportunities for drug repurposing: Confirmatory screen for Rh30 cells (AID 1347126); further: nearly all actives have a fitted effect of over 55% in size
How it was run: as §1

[8] = qHTS of pediatric cancer cell lines to identify multiple opportunities for drug repurposing: Confirmatory screen for Saos-2 cells (AID 1347127); further: nearly all actives have a fitted effect of over 60% in size
How it was run: as §1

[9] = qHTS of pediatric cancer cell lines to identify multiple opportunities for drug repurposing: Confirmatory screen for U-2 OS cells (AID 1347122); further: nearly all actives have a fitted effect of over 65% in size
How it was run: as §1

[10] = qHTS of pediatric cancer cell lines to identify multiple opportunities for drug repurposing: Confirmatory screen for Rh18 cells (AID 1347125); further: nearly all actives have a fitted effect of over 55% in size
How it was run: as §1

Measured: Potency
Potency means the concentration at half of the fitted maximal effect.

CCC(C)SSc1ncc[nH]1 (centres undefined)
inactive: [2]
active: [1] 20.8 µM | [3] 9.27 µM | [4] 16.6 µM

CCCC1OC2C[C@@H]3[C@H]4CCC5=CC(=O)C=C[C@]5(C)[C@H]4C(O)C[C@]3(C)[C@]2(C(=O)CO)O1 (some centres undefined)
inactive: [1] | [2] | [5] | [4]

COc1cc([C@@H]2c3cc4c(cc3[C@@H](O[C@@H]3O[C@@H]5CO[C@@H](C)O[C@@H]5[C@H](O)[C@@H]3O)[C@H]3COC(=O)[C@H]23)OCO4)cc(OC)c1O
active: [1] 5.85 µM | [3] 4.14 µM | [7] 4.65 µM | [8] 5.22 µM | [5] 8.27 µM
inactive: [2] | [6]

CCC(c1ccc(O)cc1)C(CC)c1ccc(O)cc1 (centres undefined)
inactive: [2] | [9] | [8] | [4]
active: [1] 8.27 µM | [6] 10.4 µM

OCCn1cc(-c2ccc3c(c2)CCC3=NO)c(-c2ccncc2)n1
active: [6] 8.51 µM
inactive: [1] | [2] | [10] | [5] | [4]

FC(F)(F)c1ccc(C=Cc2nc(COc3ccc(CCCCn4ccnn4)cc3)co2)cc1
inactive: [10] | [5] | [4]
active: [1] 0.261 µM | [2] 0.369 µM | [9] 0.261 µM | [6] 1.85 µM

C=CC(=O)Nc1cccc(Sc2nc(Nc3ccc(N4CCN(C)CC4)cc3)ncc2Cl)c1
active: [1] 18.5 µM | [9] 16.5 µM | [3] 10.4 µM | [6] 5.85 µM | [10] 16.5 µM | [7] 9.27 µM | [8] 16.5 µM | [5] 14.7 µM | [4] 9.35 µM

COc1cc2ncnc(Nc3cc(Br)c(O)c(Br)c3)c2cc1OC
inactive: [1] | [2] | [6] | [10] | [8] | [5]

CC(C)C[C@@H](C(=O)N[C@H](C(=O)OC1CCCC1)c1ccccc1)[C@H](O)C(=O)NO
active: [1] 20.8 µM | [3] 11.7 µM | [8] 5.85 µM
inactive: [2] | [10]

C[C@@H]1O[C@@H](O[C@H]2CC[C@@]3(C)[C@H](CC[C@@H]4[C@H]3C[C@@H](O)[C@]3(C)[C@@H](C5=CC(=O)OC5)CC[C@]43O)C2)C[C@H](O)[C@@H]1O[C@H]1C[C@H](O)[C@H](O[C@H]2C[C@H](O)[C@@H](O)[C@@H](C)O2)[C@H](C)O1 (stereo in doubt)
active: [1] 0.0759 µM | [3] 0.107 µM | [7] 0.339 µM | [8] 1.91 µM | [4] 0.215 µM
inactive: [5]

CC(C)CN(C[C@@H](O)[C@H](Cc1ccccc1)NC(=O)O[C@H]1CO[C@H]2OCC[C@H]21)S(=O)(=O)c1ccc(N)cc1
inactive: [1] | [2] | [9] | [7] | [8] | [5]

Nc1ccc(-c2ccc3ncc4ccc(=O)n(-c5cccc(C(F)(F)F)c5)c4c3c2)cn1
active: [1] 0.0208 µM | [9] 0.185 µM | [3] 0.0369 µM | [6] 0.233 µM | [10] 0.928 µM | [7] 0.329 µM | [8] 0.329 µM | [5] 0.261 µM | [4] 0.296 µM

C[C@@]1(c2cc(-c3cncnc3)c(F)cc2F)CCSC(N)=N1
active: [1] 9.27 µM | [3] 7.37 µM
inactive: [2] | [10] | [7]

CCNC(=O)c1noc(-c2cc(C(C)C)c(O)cc2O)c1-c1ccc(CN2CCOCC2)cc1
active: [1] 0.147 µM | [9] 0.117 µM | [3] 0.0465 µM | [6] 0.0737 µM | [10] 0.0928 µM | [7] 0.0737 µM | [8] 0.131 µM | [5] 0.147 µM | [4] 0.132 µM

Nc1ccn([C@@H]2O[C@H](CO)[C@@H](O)[C@H]2O)c(=O)n1
inactive: [1] | [2] | [9] | [10]

CNC(=O)[C@H](CC1=CN=C2C=CCC=C12)NC(=O)[C@@H](CC(=O)NO)CC(C)C
active: [1] 1.47 µM | [9] 4.14 µM | [3] 2.93 µM | [10] 1.47 µM | [7] 1.47 µM
inactive: [4]

COc1cc(CNC(=O)CCCCC=CC(C)C)ccc1O
inactive: [1] | [2] | [6] | [10] | [7] | [8] | [5]

CSc1cccc(Nc2ncc3cc(-c4c(Cl)cccc4Cl)c(=O)n(C)c3n2)c1
active: [1] 1.85 µM | [9] 3.29 µM | [3] 0.465 µM | [6] 0.369 µM | [10] 3.29 µM | [7] 6.57 µM | [8] 2.33 µM | [5] 4.65 µM | [4] 2.64 µM

CC(C)n1c(C=C[C@H](O)C[C@H](O)CC(=O)O)c(-c2ccc(F)cc2)c2ccccc21
active: [1] 3.29 µM | [9] 3.69 µM | [3] 20.8 µM | [6] 10.4 µM | [10] 8.27 µM | [8] 1.04 µM | [5] 10.4 µM | [4] 4.18 µM

Cc1ccc(S(=O)(=O)Nc2nc3ccccc3nc2Nc2ccc3nsnc3c2)cc1
active: [1] 16.2 µM
inactive: [2] | [10] | [4]

CN(C)CCN(C)C(=O)c1ccc(NC(=O)Nc2ccc(-c3nc(N4CCOCC4)c4ccn(CC(F)(F)F)c4n3)cc2)cc1
active: [1] 0.329 µM | [9] 3.69 µM | [3] 0.208 µM | [6] 0.928 µM | [10] 3.29 µM | [7] 0.369 µM | [4] 4.69 µM

CCCCn1c(=O)n(Cc2ccccc2F)c(=O)c2[nH]c(Cc3ccc(NC(C)=O)cc3)nc21
inactive: [1] | [2] | [10] | [8] | [5] | [4]

CC1=C[C@@H]2[C@@H]([C@@H](O)C[C@@]3(C)[C@H]2C[C@@H](C)[C@]3(O)C(=O)CO)[C@@]2(C)Cc3cnn(-c4ccccc4)c3C=C12
active: [3] 23.3 µM
inactive: [2] | [9] | [10] | [7] | [8]

COC1CCC(C(=O)c2ccc3nc4c(cc3c2)CCCO4)CC1 (centres undefined)
inactive: [2] | [6] | [10] | [8] | [5] | [4]

CC[C@H](NC(=O)[C@H](C)NC)C(=O)N1C[C@@H](O)C[C@H]1Cc1c(-c2[nH]c3cc(F)ccc3c2C[C@H]2C[C@H](O)CN2C(=O)[C@H](CC)NC(=O)[C@H](C)NC)[nH]c2cc(F)ccc12
active: [8] 5.22 µM
inactive: [2] | [6] | [7] | [4]

Nc1[nH]nc2nnc(-c3c(-c4ccccc4)nn4ccccc34)cc12
active: [10] 20.8 µM
inactive: [3] | [4]

CCOC(=O)[C@H](CCc1ccccc1)N[C@@H](C)C(=O)N1CCCC1C(=O)O (some centres undefined)
active: [3] 9.27 µM | [6] 13.1 µM | [10] 13.1 µM | [7] 7.37 µM | [8] 11.7 µM
inactive: [4]

CC(=O)N1CCN(c2ccc(OCc3nn(C)c(C)c3-c3cccc4c(CCCOc5cc(C)c(Cl)c(C)c5)c(C(=O)O)n(Cc5cccnc5)c34)cc2)CC1
inactive: [2] | [9] | [6] | [10] | [7] | [4]

CC(C)C[C@H](NC(=O)c1cc2ccccc2s1)C(=O)N1CCN(C(=O)[C@H](CO)NS(=O)(=O)c2ccc(Cl)cc2Cl)CC1
active: [9] 0.0293 µM | [3] 18.5 µM
inactive: [2] | [10]

Cc1csc(-c2nnc(Nc3ccc(Oc4ncccc4-c4ccnc(N)n4)cc3)c3ccccc23)c1
inactive: [2] | [6] | [10] | [7] | [5]
active: [4] 6.62 µM

O=C1NC(=O)C(c2cnc3ccccn23)=C1c1cn2c3c(cccc13)CN(C(=O)N1CCOCC1)CC2
active: [3] 0.0185 µM | [5] 10.4 µM
inactive: [2] | [9] | [6] | [10] | [7] | [8]

COc1cc2nccc(Oc3ccc(NC(=O)Nc4cc(C)on4)c(Cl)c3)c2cc1OC
active: [4] 9.35 µM
inactive: [2]

Cc1ccccc1-n1c(Cn2nc(-c3cccc(O)c3)c3c(N)ncnc32)nc2cccc(C)c2c1=O
inactive: [2] | [10] | [8] | [5] | [4]
active: [7] 13.1 µM

Cc1cc(CS(=O)(=O)c2ccccc2)cc(OCc2ccc(CN3CCC[C@H]3CO)cc2)c1
active: [3] 16.5 µM
inactive: [2] | [6] | [7] | [8]

Cc1nn(Cc2ccccc2Cl)c(C)c1CN(C)CC(O)COc1ccc(Cl)cc1 (centres undefined)
inactive: [2]
active: [9] 18.5 µM

CC1(C)CC(=O)c2c(C(F)(F)F)nn(-c3ccc(C(N)=O)c(NC4CCC(O)CC4)c3)c2C1 (centres undefined)
active: [9] 0.185 µM | [3] 0.369 µM | [10] 0.261 µM | [7] 0.369 µM | [4] 0.264 µM

CCC[C@H](Nc1nc(-c2ccc(NC(=O)NCC)c(OC)c2)ncc1C)c1cccnc1
inactive: [2] | [10] | [4]
active: [9] 0.233 µM | [6] 0.147 µM | [8] 0.208 µM | [5] 0.329 µM

CN(C(Cc1ccc(OS(=O)(=O)c2cccc3cnccc23)cc1)C(=O)N1CCN(c2ccccc2)CC1)S(=O)(=O)c1cccc2cnccc12 (centres undefined)
active: [3] 5.22 µM | [5] 5.22 µM
inactive: [2] | [4]

Cc1cccc(-c2[nH]c(C(C)(C)C)nc2-c2ccc3c(c2)OCO3)n1
active: [2] 8.27 µM
inactive: [10]

COC(=O)Nc1ccc(-c2nc(N3CCOCC3)c3cnn(C4CCN(C(=O)OC)CC4)c3n2)cc1
active: [1] 1.31 µM | [3] 2.61 µM | [5] 16.5 µM | [4] 4.18 µM

COc1cc2c(cc1OC)[C@@H]1Cc3ccc(OC)c(OC)c3CN1CC2
inactive: [2] | [9] | [4]

CN[C@@H]1CN(c2ccc3c(=O)c(C(=O)O)cn(-c4nccs4)c3n2)C[C@@H]1OC
active: [6] 14.4 µM | [10] 14.4 µM | [5] 6.44 µM | [4] 7.24 µM
inactive: [8]

O=C(c1ccc(F)c(F)c1Nc1ccc(I)cc1F)N1CC(O)([C@H]2CCCCN2)C1
inactive: [2]
active: [9] 2.61 µM | [3] 14.7 µM

Cc1ccc2c(c1)C(=O)[C@]1(O)CCN(c3ccccc3)C1=N2
active: [3] 11.7 µM
inactive: [6] | [5] | [4]

CCN(CCO)CCCOc1ccc2c(Nc3cc(CC(=O)Nc4cccc(F)c4)[nH]n3)ncnc2c1
inactive: [2] | [9] | [6] | [10] | [7] | [8]

CCC(=O)N1CCN(c2ccc(-n3c(=O)ccc4cnc5ccc(-c6cnc7ccccc7c6)cc5c43)cc2C(F)(F)F)CC1
inactive: [2] | [9] | [6] | [10] | [7] | [5] | [4]

CC(C)(C)c1[nH]cnc1C=c1[nH]c(=O)c(=Cc2ccccc2)[nH]c1=O
active: [3] 0.0227 µM | [6] 0.018 µM | [10] 0.016 µM | [7] 0.0202 µM

Nc1ncnc2c1ncn2[C@@H]1O[C@H](CO)[C@@H](O)[C@@H]1O
active: [9] 10.4 µM | [3] 14.7 µM | [7] 11.7 µM | [8] 9.27 µM
inactive: [4]

COc1cc2c(cc1Cc1cccc(Cl)c1F)c(=O)c(C(=O)O)cn2[C@H](CO)C(C)C
inactive: [2] | [9] | [6] | [10]
active: [3] 16.5 µM
